According to PubChem BioAssay (NCATS):
Records with an inconclusive call do not appear. A call without a number means that no potency is given here. Calls of active or inactive are those of the source. Unless noted, calls follow the shape of the dose curve; as a rule, active = well fitted curve in the direction sought with a large enough effect; inconclusive = small, poorly fitted or top-dose-only effect, or another doubt; inactive = no such curve, though single readings can be large; an effect the other way counts as inactive or inconclusive. Where a SMILES comes first, the peptide text is derived from it. [ ]: non-standard residue; d: D form. pGlu = O=C1CC[C@@H](C(=O)O)N1; Thz = O=C(O)[C@@H]1CSCN1

Assay: qHTS profiling of the MIPE4 collection as inhibitors of Plasmodium falciparum (3D7) proliferation (AID 743344; call rule not given here)
Settings: P. falciparum 3D7 in erythrocytes, SYBR Green DNA fluorescence, 72 h; at 28.5 µM
How it was run: (§1)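 Erythrocytes infected with P. falciparum (0.3% parasitemia, 2.5% hematocrit) incubated with compounds 72 h at 37 C, 5% CO2. Lysis with saponin/Triton buffer containing SYBR Green I, overnight at room temperature in the dark; DNA fluorescence (485/535 nm) normalised to 0.29 uM artemisinin and DMSO.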

| SMILES | parasite growth, % of DMSO control [%] |
| --- | --- |
| CC[C@@H](C)[C@H]1O[C@]2(CC[C@H]1C)C[C@@H]1C[C@@H](CC=C(C)[C@@H](O[C@H]3C[C@H](OC)[C@@H](O[C@H]4C[C@H](OC)[C@@H](O)[C@H](C)O4)[C@H](C)O3)[C@@H](C)C=CC=C3CO[C@@H]4[C@H](O)C(C)=C[C@@H](C(=O)O1)[C@]34O)O2 | 35.5 |
| C=C[C@@H]1CN2CC[C@@H]1C[C@H]2[C@H](O)c1ccnc2ccc(OC)cc12 | 6.67 |
| C[N+](C)(CCCCCC[N+](C)(C)CCCN1C(=O)c2cccc3cccc(c23)C1=O)CCCN1C(=O)c2cccc3cccc(c23)C1=O | 5.01 |
| C=CC(C)=C[C@@]1(C)SC(=O)C(C)=C1O | 98.9 |

Assay: qHTS profiling of the MIPE4 collection as inhibitors of Plasmodium falciparum (DD2) proliferation (AID 743345; call rule not given here)
Settings: P. falciparum Dd2 in erythrocytes, SYBR Green DNA, 72 h; at 28.5 µM
How it was run: as §1

| SMILES | parasite growth remaining, % of DMSO control (lower = more inhibition) [%] |
| --- | --- |
| CC[C@@H](C)[C@H]1O[C@]2(CC[C@H]1C)C[C@@H]1C[C@@H](CC=C(C)[C@@H](O[C@H]3C[C@H](OC)[C@@H](O[C@H]4C[C@H](OC)[C@@H](O)[C@H](C)O4)[C@H](C)O3)[C@@H](C)C=CC=C3CO[C@@H]4[C@H](O)C(C)=C[C@@H](C(=O)O1)[C@]34O)O2 | 6.32 |
| C=C[C@@H]1CN2CC[C@@H]1C[C@H]2[C@H](O)c1ccnc2ccc(OC)cc12 | 9.34 |
| C[N+](C)(CCCCCC[N+](C)(C)CCCN1C(=O)c2cccc3cccc(c23)C1=O)CCCN1C(=O)c2cccc3cccc(c23)C1=O | 5.17 |
| C=CC(C)=C[C@@]1(C)SC(=O)C(C)=C1O | 108 |

Assay: qHTS profiling of the MIPE4 collection as inhibitors of Plasmodium falciparum (DD2) proliferation (Rep 2) (AID 743346; call rule not given here)
Settings: P. falciparum Dd2 in erythrocytes, SYBR Green DNA, 72 h; at 28.5 µM
How it was run: as §1

| SMILES | parasite growth, % of control (lower = inhibition) [%] |
| --- | --- |
| CC[C@@H](C)[C@H]1O[C@]2(CC[C@H]1C)C[C@@H]1C[C@@H](CC=C(C)[C@@H](O[C@H]3C[C@H](OC)[C@@H](O[C@H]4C[C@H](OC)[C@@H](O)[C@H](C)O4)[C@H](C)O3)[C@@H](C)C=CC=C3CO[C@@H]4[C@H](O)C(C)=C[C@@H](C(=O)O1)[C@]34O)O2 | 38.4 |
| C=C[C@@H]1CN2CC[C@@H]1C[C@H]2[C@H](O)c1ccnc2ccc(OC)cc12 | 20.6 |
| C[N+](C)(CCCCCC[N+](C)(C)CCCN1C(=O)c2cccc3cccc(c23)C1=O)CCCN1C(=O)c2cccc3cccc(c23)C1=O | 6.76 |
| C=CC(C)=C[C@@]1(C)SC(=O)C(C)=C1O | 151 |

Assay: qHTS profiling of the MIPE4 collection as inhibitors of Plasmodium falciparum (HB3) proliferation (AID 743347; call rule not given here)
Settings: P. falciparum HB3 in erythrocytes, SYBR Green DNA, 72 h; at 28.5 µM
Text: Plasmodium falciparum is a virulent malarial parasite that kills 1-2 million people worldwide each year. Transmitted by mosquitoes, the sporozoite form of the parasite enters the blood stream to infect hepatocytes, where they become merozoites that infect red blood cells (erythrocytes). Within erythrocytes, merozoites begin a […] cycle of growth and division, after which the parasite is released to infect new red blood cells. Gametocytes, which form within erythrocytes as well, circulate in the bloodstream and are ingested by the mosquito, thereby completing the life cycle. To profile malarial isolates for differential chemical responses and to identify inhibitors of malarial growth, an assay that measures P. falciparum growth and replication within erythrocytes was employed. This assay uses a DNA binding fluorescent dye (SYBR Green) to detect parasite DNA following cell lysis. Because mature erythrocytes lack DNA, only Plasmodium-derived DNA is detected.
The SYBR Green viability assay was adapted from a method described previously (Plouffe et al., 2008). For screening 3 ul culture medium was dispensed into 1536 well black clear bottom plates (Aurora Biotechnologies) using a Multidrop Combi (Thermo Fisher Scientific Inc.), 23 nL compounds in DMSO were added by a pin tool (Kalypsys), and 5 ul of erythrocytes infected with P. falciparum (0.3% parasitemia, 2.5% hematocrit final concentration) were added. The plates were incubated at 37 C in a humidified incubator in 5% CO2 for 72 h, and 2 ul lysis buffer (20 mM Tris HCl, 10 mM EDTA, 0.16% saponin, 1.6% triton X, 10X SYBR Green I supplied as 10,000X […] by Invitrogen) was added to each well. The plates were mixed for 25 sec with gentle shaking and incubated overnight at room temperature in the dark. The following morning, fluorescence intensity at 485(14) nm excitation and 535(25) nm emission wavelengths was measured on an EnVision (Perkin Elmer) plate reader. Plate reads were normalized relative to the control inhibitor (0.29 uM artemisinin) and vehicle (DMSO) wells present on each plate and then corrected by an algorithm using vehicle-only control plates at the beginning and end of the compound plate stack.

| SMILES | growth, % of control [%] |
| --- | --- |
| CC[C@@H](C)[C@H]1O[C@]2(CC[C@H]1C)C[C@@H]1C[C@@H](CC=C(C)[C@@H](O[C@H]3C[C@H](OC)[C@@H](O[C@H]4C[C@H](OC)[C@@H](O)[C@H](C)O4)[C@H](C)O3)[C@@H](C)C=CC=C3CO[C@@H]4[C@H](O)C(C)=C[C@@H](C(=O)O1)[C@]34O)O2 | 12.5 |
| C=C[C@@H]1CN2CC[C@@H]1C[C@H]2[C@H](O)c1ccnc2ccc(OC)cc12 | 5.53 |
| C[N+](C)(CCCCCC[N+](C)(C)CCCN1C(=O)c2cccc3cccc(c23)C1=O)CCCN1C(=O)c2cccc3cccc(c23)C1=O | 4.26 |
| C=CC(C)=C[C@@]1(C)SC(=O)C(C)=C1O | 77.3 |

Assay: qHTS assay for measurement of the activity of small molecule inhibitors on Zika virus induced Caspase-3 activity in human astrocytoma cells (AID 1224859)
Settings: SNB-19 ZIKV-induced caspase-3/7, luminescence, 6 h; series mostly up to 45.7 µM
How it was run: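 A cell-based luminescent caspase-3/7 assay used SNB-19 cells infected with ZIKV (2 FFU/cell) for 6 h following 1 h compound pretreatment.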

| SMILES | Potency |
| --- | --- |
| CC[C@@H](C)[C@H]1O[C@]2(CC[C@H]1C)C[C@@H]1C[C@@H](CC=C(C)[C@@H](O[C@H]3C[C@H](OC)[C@@H](O[C@H]4C[C@H](OC)[C@@H](O)[C@H](C)O4)[C@H](C)O3)[C@@H](C)C=CC=C3CO[C@@H]4[C@H](O)C(C)=C[C@@H](C(=O)O1)[C@]34O)O2 | inactive |
| C=C[C@@H]1CN2CC[C@@H]1C[C@H]2[C@H](O)c1ccnc2ccc(OC)cc12 | inactive |
| C[N+](C)(CCCCCC[N+](C)(C)CCCN1C(=O)c2cccc3cccc(c23)C1=O)CCCN1C(=O)c2cccc3cccc(c23)C1=O | inactive |
| C=CC(C)=C[C@@]1(C)SC(=O)C(C)=C1O | inactive |

Assay: qHTS assay to identify small molecule inhibitors of chordoma cells - UCH-1 (AID 1259355); also: nearly all actives have a fitted effect of over 55% in size; also: potency is read from the fitted curve at half-maximal effect
Settings: UCH-1 chordoma viability, CellTiter-Glo, 48 h, combination, with auranofin plus four topoisomerase inhibitors; series mostly up to 46.1 µM
How it was run: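 Luminescent ATP read-out (CellTiter-Glo, 30min at room temperature) measured viability of UCH-1 cells exposed for 48hr to test drugs at 15 concentrations, co-dosed with a five-agent combination of auranofin, camptothecin, doxorubicin, rubitecan and topotecan.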

| SMILES | Potency |
| --- | --- |
| Cc1onc(-c2c(F)cccc2Cl)c1C(=O)N[C@@H]1C(=O)N2[C@@H]1SC(C)(C)[C@@H]2C(=O)O | inactive |
| C[S+](CC[C@H](N)C(=O)O)C[C@H]1O[C@@H](n2cnc3c(N)ncnc32)[C@H](O)[C@@H]1O (stereo partly drawn) | inactive |
| CC(=O)O[C@H]1C[C@@]2(C)[C@@H](C[C@@H](O)[C@H]3[C@@]4(C)CC[C@@H](O)[C@@H](C)[C@@H]4CC[C@@]32C)/C1=C(\CCC=C(C)C)C(=O)O | inactive |
| O=C(O)Cc1ccc(-c2ccccc2)cc1 | inactive |
| CC[C@H]1OC(=O)[C@H](C)C(=O)[C@H](C)[C@@H](O[C@@H]2O[C@H](C)C[C@H](N(C)C)[C@H]2O)[C@](C)(OC)C[C@@H](C)C(=O)[C@H](C)[C@H]2N(CCCCn3cnc(-c4cccnc4)c3)C(=O)O[C@]12C | inactive |
| COc1cc(/C=C/C(=O)N2CCN(CC(=O)N3CCCC3)CC2)cc(OC)c1OC | inactive |
| O=C(O)COc1ccc(C(=O)c2cccs2)c(Cl)c1Cl | inactive |
| C[C@H](O)[C@H](O)[C@H]1CNc2nc(N)[nH]c(=O)c2N1 | inactive |
| Nc1ccc(O)c(C(=O)O)c1 | inactive |
| NC(=O)C(c1ccccc1)(c1ccccc1)[C@@H]1CCN(CCc2ccc3c(c2)CCO3)C1 | inactive |
| COc1cc(/C=C/C(=O)CC(=O)/C=C/c2ccc(O)c(OC)c2)ccc1O | inactive |
| CC1(C)S[C@@H]2[C@H](NC(=O)[C@H](N)c3ccc(O)cc3)C(=O)N2[C@H]1C(=O)O | inactive |
| CN1CCN(c2cc3c(nn2)Oc2ccccc2N3C)CC1 | inactive |
| CC[C@H]1OC(=O)[C@H](C)[C@@H](O[C@H]2C[C@@](C)(OC)[C@@H](O)[C@H](C)O2)[C@H](C)[C@@H](O[C@@H]2O[C@H](C)C[C@H](N(C)C)[C@H]2O)[C@](C)(O)C[C@@H](C)C(=O)[C@H](C)[C@@H](O)[C@]1(C)O | inactive |
| Cc1ccc(O)c(-n2nc3ccccc3n2)c1 | inactive |
| O=c1[nH]c2ccccc2n1CCCN1CCN(C(c2ccccc2)c2ccccc2)CC1 | inactive |
| O=C(O)[C@H](O)[C@@H](O)[C@H](O)[C@H](O)CO | inactive |

| SMILES | Potency |
| --- | --- |
| CC1(C)S[C@@H]2[C@H](NC(=O)[C@H](NC(=O)N3CCN(S(C)(=O)=O)C3=O)c3ccccc3)C(=O)N2[C@H]1C(=O)O | inactive |
| CC1(C)[C@@H](O[C@H]2O[C@H](C(=O)O)[C@@H](O)[C@H](O)[C@H]2O[C@@H]2O[C@H](C(=O)O)[C@@H](O)[C@H](O)[C@H]2O)CC[C@]2(C)[C@H]3C(=O)C=C4[C@@H]5C[C@@](C)(C(=O)O)CC[C@]5(C)CC[C@@]4(C)[C@]3(C)CC[C@@H]12 | inactive |
| COC(=O)[C@H]1[C@H]2C[C@@H]3c4[nH]c5cc(OC)ccc5c4CCN3C[C@H]2C[C@@H](OC(=O)/C=C/c2cc(OC)c(OC)c(OC)c2)[C@@H]1OC | inactive |
| O=C1CC[C@@H](C(=O)N2CSC[C@H]2C(=O)O)N1 ([pGlu]-[Thz]-OH) | inactive |
| O=C(O)[C@H](CC(=O)N1C[C@H]2CCCC[C@H]2C1)Cc1ccccc1 | inactive |
| CCCCCC[C@@H](O)C/C=C\CCCCCCCC(=O)O | inactive |
| CC1(C)C[C@@H]1C(=O)N/C(=C\CCCCSC[C@H](N)C(=O)O)C(=O)O | inactive |
| CN1[C@@H]2CC[C@H]1CC(OC(=O)C(CO)c1ccccc1)C2 (stereo partly drawn) | inactive |
| CC1(C)[C@@H](O)CC[C@]2(C)[C@H]3C(=O)C=C4[C@@H]5C[C@@](C)(C(=O)O)CC[C@]5(C)CC[C@@]4(C)[C@]3(C)CC[C@@H]12 | inactive |
| CCCCC[C@H](O)/C=C/[C@@H]1[C@@H](C/C=C\CCCC(=O)O)[C@@H](O)C[C@H]1O | inactive |
| CO[C@H]1C[C@@H]2CC[C@@H](C)[C@@](O)(O2)C(=O)C(=O)N2CCCC[C@H]2C(=O)O[C@H]([C@H](C)C[C@@H]2CC[C@@H](O)[C@H](OC)C2)CC(=O)[C@H](C)C=C(C)[C@@H](O)[C@@H](OC)C(=O)[C@H](C)C[C@H](C)/C=C/C=CC=C1C | inactive |
| C=C(Nc1ccc(OCC)cc1)Nc1ccc(OCC)cc1 | inactive |
| CC(C(=O)O)c1ccc2c(c1)[nH]c1ccc(Cl)cc12 (stereo not drawn) | inactive |
| C=CCN1C(=O)C(CC(C)C)NC1=S (stereo not drawn) | inactive |
| COc1cc(CNC(=O)CCCC/C=C/C(C)C)ccc1O | inactive |
| CC(=O)[C@]1(O)Cc2c(O)c3c(c(O)c2[C@@H](O[C@H]2C[C@H](N)[C@H](O)[C@H](C)O2)C1)C(=O)c1c(O)cccc1C3=O | 1580 nM (active) |
